Cycloheximide cs – counter-screen hit for Shiga toxin inhibitors, cycloheximide | max response, % | cell reporter, cycloheximide protein synthesis inhibition counterscreen | actives 12% (n = 300,000); in the data active means max response mostly above about 13%, no sharp cut-off; inactive means mostly below about 14%; further: read at 38.3 µM for the half of the compounds with a filed dose; 0% is about no effect
Giardia FBPA inh – inhibitors of Giardia lamblia fructose-1,6-bisphosphate aldolase; Potency, µM (titrated, usually from 59.6 µM), for the others: at the highest dose activity, negative = inhibition, actives largely listed as inhibitors; actives 0.71% (n = 290,000); A8B2U2; purified Giardia FBPA; AID 2451; further: potency means the concentration at half of the fitted maximal effect; on the % scale 0 is the no-effect control and ±100 the full control effect; nearly all actives have a fitted effect of over 55% in size
Target sequence (A8B2U2 whole entry, looked up): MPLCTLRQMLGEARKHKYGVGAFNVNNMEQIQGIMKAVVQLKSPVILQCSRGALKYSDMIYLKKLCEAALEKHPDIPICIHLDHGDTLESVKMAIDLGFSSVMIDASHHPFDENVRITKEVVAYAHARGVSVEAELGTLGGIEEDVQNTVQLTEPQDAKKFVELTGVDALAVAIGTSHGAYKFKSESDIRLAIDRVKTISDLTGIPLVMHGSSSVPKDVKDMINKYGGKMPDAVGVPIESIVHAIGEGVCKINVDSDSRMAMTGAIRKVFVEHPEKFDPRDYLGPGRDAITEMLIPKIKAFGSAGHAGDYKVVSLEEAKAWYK
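Giardia FBPA (40 nM reagent) was preincubated 10 min at RT with compound (up to 57.5 uM final), then substrate plus GAPDH/TPI/NAD/arsenate coupling system with diaphorase/resazurin was added; resorufin fluorescence (525/598 nm) was read after 20 min.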
Pf growth 96h – P. falciparum growth inhibition at 96 hour, primary screen for plastid delayed-death inhibitors; actives 6.9% (n = 320,000); Potency, µM (doses to about 28.7 µM), for inactives: at the top dose activity change, negative = inhibition, actives largely listed as inhibitors; P. falciparum luciferase reporter growth, 96 h; AID 504834; further: potency means the concentration at half of the fitted maximal effect; on the % scale 0 is the no-effect control and ±100 the full control effect
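Erythrocytes infected with luciferase-expressing P. falciparum were dispensed at 2% hematocrit and 0.05% parasitemia (final), then incubated with compounds 96 hours at 37 C in 5% CO2. Luminescence after detection reagent addition reported growth.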
Pf growth 48h – P. falciparum growth inhibition at 48 hours (one generation); P. falciparum luciferase growth in erythrocytes, 48 h; Potency, µM (series often up to 28.7 µM), for the others: at the top dose activity change, negative = inhibition, usual class: inhibitors; actives 5.9% (n = 310,000); AID 504832; further: potency means the concentration at half of the fitted maximal effect; on the % scale 0 is the no-effect control and ±100 the full control effect
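Compounds are pin-transferred into medium, infected erythrocytes (2% hematocrit, 0.1% parasitemia final) are added, and plates sit one parasite generation at 37 C in 5% CO2. Detection reagent is then added and luminescence measured.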
Shiga toxin inh – inhibitors of Shiga toxin in Vero cells; inhibition, % at 38.7 µM; Vero cells, Shiga toxin protein synthesis inhibition reporter; actives 9.2% (n = 290,000); in the data active means inhibition mostly above about 28%, no sharp cut-off; inactive means mostly below about 43%; further: 0% is about no effect
NS1 function inh – blocks influenza NS1 protein function; Potency, µM (titrated, usually from 46.1 µM), without a hit: top-dose activity, positive = more growth; actives 0.4% (n = 270,000); AID 2326; calls by dose curve; further: potency means the concentration at half of the fitted maximal effect; actives are rising curves; nearly all actives have a fitted effect of over 50% in size
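Growth recovery, yeast-based: influenza A NS1 expressed in S. cerevisiae causes slow growth, and suppressors are detected by OD600. The parent strain without NS1 is used as positive control.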
Flu NS1 inh – validation of influenza NS1 protein function inhibitors. 1,400 tested, under 10 active. activity change, negative = inhibition, % at 32.9 µM. influenza NS1 function cell assay, 15-point titration. shares compounds with NS1 function inh; calls by dose curve; further: 0% is about no effect
PR8 titer – influenza virus titer reduction, NS1 project | MDCK infected influenza A/PR/8/34, virus titer TCID50; hits give low values | actives 30% (n = 95) | AID 504647 | shares compounds with NS1 function inh | virus titer (log TCID50), log10 TCID50 at 5 µM; call rule not given here
Numbers without * were called inactive; ? = inconclusive; nt = no result given; [ ] = remark or other dose. Most compounds without a hit are left out; they make up all but 21% or so of the library. Unless noted, the call rests on the fitted dose curve; in most records, active means well fitted curve in the direction sought with a large enough effect; inconclusive means small, poorly fitted or top-dose-only effect, or another doubt; inactive means no such curve, though single readings can be large; an effect the other way counts as inactive or inconclusive.

SMILES	Cycloheximide cs	Giardia FBPA inh	Pf growth 96h	Pf growth 48h	Shiga toxin inh	NS1 function inh	Flu NS1 inh	others
CN(C(=O)c1ccncc1)C1CCCCC1	-3	8%	-9%	-15%	-10	-9%	nt
NC(=O)COC(=O)c1cc(S(=O)(=O)N2CCOCC2)ccc1N1CCCCC1	8	7%	?	6%	-8	-9%	nt
O=[N+]([O-])c1ccccc1S(=O)(=O)NCC1CCC(CNCC2CCc3ccccc3C2)CC1 (stereo unspecified)	nt	3%	nt	nt	nt	nt	nt
CN(C)C1C(=O)C(C(N)=O)=C(O)[C@@]2(O)C(=O)C3=C(O)c4c(O)ccc(Cl)c4[C@@H](O)C3C[C@@H]12 (stereo partly specified)	nt	?	nt	nt	nt	19%	nt
CCN(CC)C(=O)c1sc2nc(-c3cccs3)cc(-c3ccc(Cl)cc3)c2c1N	-2	3%	7.4µM*	?	18	4.5µM*	?
CC1=NN(Cc2cc(C(C)(C)C)c(O)c(C(C)(C)C)c2)C(=O)C1	-3	?	1%	-17%	-5	14µM*	?
CCOC(=O)C1=C(C)N(CCCCCC(=O)O)C(=O)NC1c1ccccc1Cl (stereo unspecified)	-3	?	-30%	4%	17	?	14
O=c1[nH]c(SCc2ccccc2)nc2c1cnn2-c1ccc(F)cc1	-2	-7%	-2%	2%	-3	6%	nt
COc1cc(-c2nnc3n2CCCCC3)cc(OC)c1OC	-5	-2%	23%	1%	-4	1%	nt
CC1=CC2=NC(=O)/C(=C\c3cc(C)n(-c4ccccc4)c3C)C(=N)N2O1	-1	1%	?	?	1	10%	nt
O=C(O)c1cc(NS(=O)(=O)c2ccc(NCc3ccccc3)c([N+](=O)[O-])c2)cc(C(=O)O)c1	-2	20%	12%	3%	-5	14µM*	33
COc1ccc(N=C2SC(CC(=O)Nc3ccccc3OC)C(=O)N2Cc2ccco2)cc1 (stereo unspecified)	24*	-11%	?	-78%	40*	10µM*	-14
CC(C)(C)c1nc(N2CCN(C(=O)c3ccco3)CC2)c2nnn(Cc3ccccc3Cl)c2n1	-3	0%	nt	1.7µM*	3	13µM*	?
N=c1c(C(=O)NCCN2CCOCC2)cc2c(=O)n3ccccc3nc2n1CCCN1CCOCC1	-9	4%	39%	?	-4	16%	nt
CCn1c2ccccc2c2cc(N=C3SC(CC(=O)Nc4ccccc4OC)C(=O)N3C)ccc21 (stereo unspecified)	-3	-2%	?	?	-21	4µM*	-25
Cn1cnc([N+](=O)[O-])c1SCC(=O)O	nt	nt	nt	nt	nt	1%	nt
COc1ccc(-c2cnnn2-c2ccc(NC(=O)c3ccc(S(=O)(=O)N4CCCCC4)cc3)cc2)cc1OC	7	4%	1.5µM*	4.1µM*	1	5µM*	31	PR8 titer=7.3*
Nc1n[nH]c(N)c1N=Nc1cccc(C(F)(F)F)c1	15	6%	15%	2%[0.00184 µM]	22	-1%	nt
C[C@H](NC(=O)[C@@H]1C[C@H]1[C@@H](NC(=O)OCc1ccccc1)c1ccccc1)c1ccccc1	nt	9%	nt	nt	nt	nt	nt
C=C1C(=O)C=C[C@]2(C)C[C@@H]3OC(=O)[C@](C)(O)[C@H]3C[C@@H]12	35*	4%	15µM*	12µM*	63*	?	0
Cc1ccc(S(=O)(=O)N2CCN(C(=O)c3ccnn3C)CC2)cc1C	-3	nt	17%	7%	-32	-11%	nt
Cc1onc(-c2ccccc2)c1C(=O)Nc1cccnc1	7	-3%	?	1%	-18	6.3µM*	2

From PubChem
